ChEMBL document CHEMBL1157539, “Thousands of chemical starting points for antimalarial lead identification” (Nature, 2010)

Assays:
Assay type in all cases: functional
Plasmodium falciparum [1] = assay: GSK_TCMDC: Inhibition of Plasmodium falciparum 3D7 in whole red blood cells, using parasite LDH activity as an index of growth. Test compounds present at 2uM
Plasmodium falciparum [2] = assay: GSK_TCMDC: Inhibition of Plasmodium falciparum Dd2 in whole red blood cells, using parasite LDH activity as an index of growth. Test compounds present at 2uM
HepG2 = assay: GSK_TCMDC: Percent inhibition of human HepG2 cell line. Test compounds present at 10uM.

SMILES | Inhibition (Plasmodium falciparum [1]) [%] | Inhibition (Plasmodium falciparum [2]) [%] | Inhibition (HepG2) [%]
O=S(=O)(Nc1cccc(CCN2CCC(N3CCCCC3)CC2)c1)c1cccc2ccccc12 | 99 | 63 | 23
O=C(NCc1cccc(C(F)(F)F)c1)c1ccc(-c2nc3cc(F)c(F)cc3[nH]2)cc1 | 97 | 7 | 0
COc1ccc(Nc2cc(C)nc(Nc3ccc(NC(C)=O)cc3)n2)cc1 | 98 | 31 | 16
Oc1ccc(-c2cncc(NCc3ccc(F)c(F)c3)c2)cc1 | 95 | 80 | 0
O=C(Nc1ccc2c(c1)CCN2C1CCN(Cc2ccc(O)cc2)C1)c1ccco1 (configuration not stated) | 97 | 63 | 0
COc1ccc2ncc(Cl)c(CCN3CCC(NCc4ccc5c(n4)NC(=O)CS5)CC3)c2c1.Cl | 100 | 34 | 26
CC(C)c1cc2c(ccc3nc(N)nc(N)c32)[nH]1 | 93 | 4 | 49
COc1cccc(Cc2cnc3nc(N)nc(N)c3c2C)c1 | 94 | 76 | 57
Cc1cc(Nc2nc(Nc3cccc(Cl)c3)nc3ccccc23)n[nH]1 | 100 | 95 | 9
Cc1cccc(C(=O)Nc2ccnc(N(C)CCCN(C)Cc3cccc(C#N)c3)c2)c1.O=C(O)C(F)(F)F | 92 | 12 | 1
COC(=O)c1sc(-c2ccc(Cl)cc2)cc1N(CCCN1CCC(N2CCCCC2)CC1)S(=O)(=O)c1ccc(C)cc1 | 100 | 86 | 25
Cc1ccc(Cn2c(N3CCC(C(=O)NCc4cccs4)CC3)nc3ccccc32)cc1 | 99 | 71 | 0
COc1ccccc1C1CC(c2ccccc2)=NN1C(=O)c1ccccc1 (configuration not stated) | 100 | 93 | 13
Cn1nc(C(F)(F)F)c(-c2ccc(F)cc2)c1NC(=O)Nc1ccccc1 | 100 | 99 | 3
CC[C@H](C)CNCc1ccc(OCc2cccc(COc3ccc(CNC[C@@H](C)CC)cc3I)c2)c(I)c1.Cl | 99 | 60 | 99
COc1ccc(C(=O)O)cc1OCc1ccccc1 | 99 | 0 | 0
O=C(NC1CCN(c2ccnc3ccccc23)C1)c1ccc(OC(F)(F)F)cc1.O=C(O)C(F)(F)F (configuration not stated) | 89 | 68 | 35
CC1(C)CNCc2cc(NC(=O)/C=C/c3ccc(Cl)cc3)ccc21.Cl | 82 | 26 | 23
COc1ccc(C=NNc2cc(C)nc3ccc(OC)cc23)c(OC)c1 | 100 | 95 | 23
COc1ccc(-c2ccc(NC(=O)c3ccc(C#N)cc3)cc2)cc1CN(C)CCN(C)C.O=C(O)C(F)(F)F | 96 | 58 | 28
COc1ccc(NC(=O)[C@H](Cc2ccccc2)Nc2nc(NCCN3CCCC3)ncc2C)cc1.O=C(O)C(F)(F)F | 89 | 9 | 26
COc1ccc2nccc([C@@H](O)CN3CCC(NCc4cc5cc(Cl)ccc5[nH]4)CC3)c2c1.O=C(O)C(=O)O | 99 | 64 | 27
COCCNCc1cccc(-c2ccc3c(Nc4ccc(Oc5ccccc5)cc4)ccnc3c2)c1 | 100 | 99 | 25
CC(=O)Oc1cc(C)ccc1C1CCN(CCCCNC(=O)c2ccc(NC(=O)c3ccc(Cl)cc3)cc2)CC1 | 100 | 57 | 12
CCNCc1ccc(-c2cccc(-c3nc4ccccc4[nH]3)c2)cc1.O=C(O)C(F)(F)F | 100 | 18 | 26
N#Cc1cccc(C(=O)NC2CCN(c3ccnc(Nc4ccc(F)cc4)n3)C2)c1 (configuration not stated) | 98 | 91 | 4
COc1cc(C)nc2ccc(NC(=O)Nc3cccc4ccccc34)cc12 | 91 | 48 | 27
CO/C(=C\C=C\c1cc2cc(Cl)c(Cl)cc2[nH]1)C(=O)NC1CCN(CCOc2ccccc2)CC1 | 100 | 94 | 35
CCCCCN1CCC(CNS(=O)(=O)c2ccc(C(=O)Nc3cccc(C(F)(F)F)c3)cc2)CC1.O=C(O)C(F)(F)F | 98 | 13 | 13
